# According to PMC7862700, “An all-to-all approach to the identification of sequence-specific readers for epigenetic DNA modifications on cytosine”:
# Experiments:
# Experiment in all cases: DAPPL (digital affinity profiling via proximity ligation, sequencing); 10 mM Tris-HCl pH 7.5, 50 mM NaCl, 1 mM DTT, 4% glycerol, room temperature, 30 min; GST-TFs on glutathione beads, 16-mer random dsDNA library, 0.1% formaldehyde crosslink after washing; high values mean tight binding
# Settings in all cases: protein: recombinant; tags: N-terminal GST; dsDNA, one strand shown
# FLI1 = biological target: T1, FLI1 (Homo sapiens, UniProt Q01543 1-452)
# T1 sequence: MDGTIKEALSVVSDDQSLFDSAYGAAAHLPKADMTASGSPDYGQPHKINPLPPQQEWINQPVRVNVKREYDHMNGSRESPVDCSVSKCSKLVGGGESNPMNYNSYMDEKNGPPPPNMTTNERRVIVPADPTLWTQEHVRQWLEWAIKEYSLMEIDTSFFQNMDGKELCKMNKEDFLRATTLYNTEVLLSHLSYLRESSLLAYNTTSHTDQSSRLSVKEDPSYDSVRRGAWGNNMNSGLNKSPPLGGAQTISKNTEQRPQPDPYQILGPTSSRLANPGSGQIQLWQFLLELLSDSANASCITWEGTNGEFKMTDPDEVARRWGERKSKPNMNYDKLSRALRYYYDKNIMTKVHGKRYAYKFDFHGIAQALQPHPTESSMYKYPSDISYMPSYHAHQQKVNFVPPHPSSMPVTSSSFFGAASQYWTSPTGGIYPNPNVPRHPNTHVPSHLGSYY
# Procedure, shortened: (§1)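 Yeast served to express human transcription factors as GST fusions, which were then captured on glutathione beads and labelled with DNA barcodes. Pooled with a tag-only sample, they were incubated with 200 nmole of a 16-mer random double-stranded DNA library for 30 min at room temperature in Tris/NaCl/DTT/glycerol buffer, washed, crosslinked with 0.1% formaldehyde, ligated by proximity, amplified by PCR and sequenced. Dividing each hexamer's read frequency for a factor by its frequency for the tag-only sample gives the binding signal.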
# ELK1 = biological target: T2, ELK1 (Homo sapiens, UniProt P19419 1-428)
# T2 sequence: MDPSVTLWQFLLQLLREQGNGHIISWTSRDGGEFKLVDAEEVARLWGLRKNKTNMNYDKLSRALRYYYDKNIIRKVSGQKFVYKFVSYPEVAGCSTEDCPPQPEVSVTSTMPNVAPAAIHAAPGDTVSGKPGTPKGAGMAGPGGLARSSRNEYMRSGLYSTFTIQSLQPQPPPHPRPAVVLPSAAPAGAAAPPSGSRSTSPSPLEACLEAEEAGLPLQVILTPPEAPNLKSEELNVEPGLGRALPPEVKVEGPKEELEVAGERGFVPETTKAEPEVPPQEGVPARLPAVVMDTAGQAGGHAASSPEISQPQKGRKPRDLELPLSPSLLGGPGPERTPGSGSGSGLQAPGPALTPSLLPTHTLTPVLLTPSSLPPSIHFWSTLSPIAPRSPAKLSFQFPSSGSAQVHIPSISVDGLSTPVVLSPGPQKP
# Procedure, shortened: as §1
# GABPA = biological target: T3, GABPA (Homo sapiens, UniProt Q06546 1-454)
# T3 sequence: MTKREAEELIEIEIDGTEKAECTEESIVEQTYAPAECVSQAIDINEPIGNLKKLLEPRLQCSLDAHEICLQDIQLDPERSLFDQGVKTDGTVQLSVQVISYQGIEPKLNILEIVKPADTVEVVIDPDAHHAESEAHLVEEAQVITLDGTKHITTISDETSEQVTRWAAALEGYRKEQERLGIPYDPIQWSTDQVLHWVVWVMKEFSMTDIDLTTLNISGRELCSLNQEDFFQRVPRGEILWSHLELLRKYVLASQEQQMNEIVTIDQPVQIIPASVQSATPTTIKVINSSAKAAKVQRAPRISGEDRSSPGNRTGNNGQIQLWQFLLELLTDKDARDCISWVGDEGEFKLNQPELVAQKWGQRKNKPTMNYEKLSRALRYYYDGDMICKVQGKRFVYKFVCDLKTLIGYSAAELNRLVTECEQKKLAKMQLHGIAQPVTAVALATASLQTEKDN
# Procedure, shortened: as §1
# ELF1 = ELF1 (Homo sapiens, UniProt P32519 1-619)
# Chain of ELF1 (P32519 whole entry): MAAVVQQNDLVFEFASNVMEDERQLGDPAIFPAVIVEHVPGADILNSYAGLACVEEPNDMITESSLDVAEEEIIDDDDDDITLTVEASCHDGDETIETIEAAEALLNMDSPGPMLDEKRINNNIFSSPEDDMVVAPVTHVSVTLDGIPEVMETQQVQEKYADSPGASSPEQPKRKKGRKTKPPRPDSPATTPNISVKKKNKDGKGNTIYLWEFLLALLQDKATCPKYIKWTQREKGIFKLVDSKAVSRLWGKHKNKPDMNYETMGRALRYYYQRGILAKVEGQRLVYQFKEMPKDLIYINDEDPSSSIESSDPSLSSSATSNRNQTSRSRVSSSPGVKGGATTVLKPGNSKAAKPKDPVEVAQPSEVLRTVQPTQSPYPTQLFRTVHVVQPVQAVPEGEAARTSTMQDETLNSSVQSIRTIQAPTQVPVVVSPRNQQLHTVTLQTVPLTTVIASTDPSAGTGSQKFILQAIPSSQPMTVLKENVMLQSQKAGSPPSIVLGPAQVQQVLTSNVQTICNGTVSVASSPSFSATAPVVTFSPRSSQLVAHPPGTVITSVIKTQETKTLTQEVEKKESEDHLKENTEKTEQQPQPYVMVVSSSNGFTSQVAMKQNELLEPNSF
# Procedure, shortened: as §1
# EHF = biological target: T4, EHF (Homo sapiens, UniProt Q9NZC4 1-300)
# T4 sequence: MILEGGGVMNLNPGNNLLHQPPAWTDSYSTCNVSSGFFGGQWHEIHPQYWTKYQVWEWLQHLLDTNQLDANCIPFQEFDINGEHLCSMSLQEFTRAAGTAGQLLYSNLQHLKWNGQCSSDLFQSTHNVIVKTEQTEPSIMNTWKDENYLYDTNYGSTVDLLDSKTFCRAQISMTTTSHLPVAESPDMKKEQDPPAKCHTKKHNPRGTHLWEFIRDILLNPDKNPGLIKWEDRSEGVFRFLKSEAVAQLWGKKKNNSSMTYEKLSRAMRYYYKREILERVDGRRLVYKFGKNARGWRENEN
# Procedure, shortened: as §1
# SPIB = SPIB (Homo sapiens, UniProt Q01892 1-262)
# Chain of SPIB (Q01892 whole entry): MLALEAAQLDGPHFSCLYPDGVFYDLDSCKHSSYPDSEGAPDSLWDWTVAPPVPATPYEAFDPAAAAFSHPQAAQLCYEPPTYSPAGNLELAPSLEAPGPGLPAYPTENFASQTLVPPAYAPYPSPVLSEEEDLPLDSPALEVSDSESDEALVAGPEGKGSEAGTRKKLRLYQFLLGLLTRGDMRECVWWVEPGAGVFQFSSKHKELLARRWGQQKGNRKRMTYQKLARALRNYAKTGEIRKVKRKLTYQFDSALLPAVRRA
# Procedure, shortened: as §1
# ELK3 = biological target: T5, ELK3 (Homo sapiens, UniProt P41970 1-407)
# T5 sequence: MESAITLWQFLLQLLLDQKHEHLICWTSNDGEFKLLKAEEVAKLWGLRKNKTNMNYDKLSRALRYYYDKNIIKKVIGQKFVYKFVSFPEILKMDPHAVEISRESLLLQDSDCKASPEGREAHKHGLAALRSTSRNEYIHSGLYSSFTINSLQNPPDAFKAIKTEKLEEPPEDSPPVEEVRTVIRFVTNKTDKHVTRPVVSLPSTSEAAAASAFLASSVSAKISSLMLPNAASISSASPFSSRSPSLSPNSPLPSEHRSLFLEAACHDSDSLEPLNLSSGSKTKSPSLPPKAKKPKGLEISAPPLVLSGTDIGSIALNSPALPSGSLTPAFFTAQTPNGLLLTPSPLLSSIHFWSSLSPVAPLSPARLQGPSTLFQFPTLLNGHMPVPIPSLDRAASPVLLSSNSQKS
# Procedure, shortened: as §1
# SPIC = biological target: T6, SPIC (Homo sapiens, UniProt Q8N5J4 1-248)
# T6 sequence: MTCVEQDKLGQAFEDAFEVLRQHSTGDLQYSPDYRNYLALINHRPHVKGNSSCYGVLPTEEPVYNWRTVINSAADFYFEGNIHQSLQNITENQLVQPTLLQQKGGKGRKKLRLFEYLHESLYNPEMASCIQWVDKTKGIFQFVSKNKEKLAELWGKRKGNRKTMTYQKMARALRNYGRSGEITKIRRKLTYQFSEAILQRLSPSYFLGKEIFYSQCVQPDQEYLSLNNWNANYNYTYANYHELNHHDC
# Procedure, shortened: as §1
# ELF4 = ELF4 (Homo sapiens, UniProt Q99607 1-663)
# Chain of ELF4 (Q99607 whole entry): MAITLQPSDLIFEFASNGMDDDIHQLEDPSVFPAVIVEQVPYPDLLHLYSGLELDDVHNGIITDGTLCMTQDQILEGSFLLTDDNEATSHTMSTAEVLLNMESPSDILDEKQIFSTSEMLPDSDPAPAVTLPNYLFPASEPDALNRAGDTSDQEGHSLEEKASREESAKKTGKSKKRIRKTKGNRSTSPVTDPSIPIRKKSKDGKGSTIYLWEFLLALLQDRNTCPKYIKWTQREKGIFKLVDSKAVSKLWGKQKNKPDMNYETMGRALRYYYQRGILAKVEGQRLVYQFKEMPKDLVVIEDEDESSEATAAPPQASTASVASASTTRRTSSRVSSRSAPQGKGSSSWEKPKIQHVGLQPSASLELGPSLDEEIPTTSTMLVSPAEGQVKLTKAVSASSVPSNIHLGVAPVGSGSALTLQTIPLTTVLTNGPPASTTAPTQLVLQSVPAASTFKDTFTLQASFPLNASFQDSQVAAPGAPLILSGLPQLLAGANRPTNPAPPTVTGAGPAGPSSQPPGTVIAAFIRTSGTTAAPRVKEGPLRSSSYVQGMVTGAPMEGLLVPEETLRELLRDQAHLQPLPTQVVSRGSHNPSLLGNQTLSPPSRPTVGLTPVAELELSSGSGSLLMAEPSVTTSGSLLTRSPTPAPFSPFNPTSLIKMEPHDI
# Procedure, shortened: as §1
# ELK4 = biological target: T7, ELK4 (Homo sapiens, UniProt P28324-2 1-405)
# T7 sequence: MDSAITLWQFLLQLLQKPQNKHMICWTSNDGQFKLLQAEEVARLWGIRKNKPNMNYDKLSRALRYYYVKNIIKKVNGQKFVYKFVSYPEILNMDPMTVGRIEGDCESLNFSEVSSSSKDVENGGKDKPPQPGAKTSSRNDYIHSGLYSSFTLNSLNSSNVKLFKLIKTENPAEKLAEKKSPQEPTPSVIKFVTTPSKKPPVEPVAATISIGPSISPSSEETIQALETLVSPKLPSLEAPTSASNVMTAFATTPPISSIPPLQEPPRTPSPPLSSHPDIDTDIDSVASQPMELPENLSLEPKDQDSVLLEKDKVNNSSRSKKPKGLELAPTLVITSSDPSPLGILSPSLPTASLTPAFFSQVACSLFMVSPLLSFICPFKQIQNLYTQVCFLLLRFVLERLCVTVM
# Procedure, shortened: as §1
# ELF3 = biological target: T8, ELF3 (Homo sapiens, UniProt P78545 1-371)
# T8 sequence: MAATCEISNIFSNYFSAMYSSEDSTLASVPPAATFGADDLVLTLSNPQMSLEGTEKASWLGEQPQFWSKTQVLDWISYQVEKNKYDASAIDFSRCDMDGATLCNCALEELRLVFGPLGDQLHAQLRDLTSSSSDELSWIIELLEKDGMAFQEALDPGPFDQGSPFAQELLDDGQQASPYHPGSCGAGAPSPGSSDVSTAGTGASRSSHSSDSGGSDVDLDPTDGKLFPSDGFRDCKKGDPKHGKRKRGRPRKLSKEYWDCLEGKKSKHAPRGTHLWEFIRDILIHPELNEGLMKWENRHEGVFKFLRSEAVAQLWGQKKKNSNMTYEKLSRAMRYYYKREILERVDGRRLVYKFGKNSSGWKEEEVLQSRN
# Procedure, shortened: as §1
# ETV1 = ETV1 (Homo sapiens, UniProt P50549 1-477)
# Chain of ETV1 (P50549 whole entry): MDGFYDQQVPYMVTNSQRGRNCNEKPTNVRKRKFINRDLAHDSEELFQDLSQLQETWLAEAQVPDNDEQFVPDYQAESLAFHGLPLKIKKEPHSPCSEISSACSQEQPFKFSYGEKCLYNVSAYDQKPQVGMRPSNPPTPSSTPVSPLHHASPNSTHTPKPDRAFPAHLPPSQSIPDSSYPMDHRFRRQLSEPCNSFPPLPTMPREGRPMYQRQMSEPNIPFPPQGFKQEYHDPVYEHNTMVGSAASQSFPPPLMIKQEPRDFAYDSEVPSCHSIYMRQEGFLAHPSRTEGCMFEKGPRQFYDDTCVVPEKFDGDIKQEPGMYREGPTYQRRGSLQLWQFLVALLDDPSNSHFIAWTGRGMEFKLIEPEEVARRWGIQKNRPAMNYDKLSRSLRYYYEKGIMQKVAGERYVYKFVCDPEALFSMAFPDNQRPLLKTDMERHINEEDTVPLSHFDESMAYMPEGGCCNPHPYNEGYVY
# Procedure, shortened: as §1
# ERF = biological target: T9, ERF (Homo sapiens, UniProt P50548 1-548)
# T9 sequence: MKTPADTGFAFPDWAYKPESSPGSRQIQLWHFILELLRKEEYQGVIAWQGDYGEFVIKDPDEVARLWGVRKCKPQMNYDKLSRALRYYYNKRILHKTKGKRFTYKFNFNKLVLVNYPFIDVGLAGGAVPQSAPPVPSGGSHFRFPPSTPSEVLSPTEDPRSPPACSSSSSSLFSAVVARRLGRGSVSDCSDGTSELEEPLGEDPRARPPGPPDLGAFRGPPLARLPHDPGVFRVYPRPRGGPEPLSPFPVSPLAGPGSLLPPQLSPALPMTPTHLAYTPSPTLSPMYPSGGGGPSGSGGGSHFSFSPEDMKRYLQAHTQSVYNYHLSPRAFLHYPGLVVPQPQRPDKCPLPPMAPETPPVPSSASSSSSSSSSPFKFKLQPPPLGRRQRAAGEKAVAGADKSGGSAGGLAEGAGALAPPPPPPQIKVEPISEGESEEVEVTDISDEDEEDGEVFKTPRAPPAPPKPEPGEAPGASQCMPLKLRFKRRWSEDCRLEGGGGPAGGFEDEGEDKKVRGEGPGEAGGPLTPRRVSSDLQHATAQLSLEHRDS
# Procedure, shortened: as §1
# ETV3L = biological target: T10, ETV3L (Homo sapiens, UniProt Q6ZN32 1-361)
# T10 sequence: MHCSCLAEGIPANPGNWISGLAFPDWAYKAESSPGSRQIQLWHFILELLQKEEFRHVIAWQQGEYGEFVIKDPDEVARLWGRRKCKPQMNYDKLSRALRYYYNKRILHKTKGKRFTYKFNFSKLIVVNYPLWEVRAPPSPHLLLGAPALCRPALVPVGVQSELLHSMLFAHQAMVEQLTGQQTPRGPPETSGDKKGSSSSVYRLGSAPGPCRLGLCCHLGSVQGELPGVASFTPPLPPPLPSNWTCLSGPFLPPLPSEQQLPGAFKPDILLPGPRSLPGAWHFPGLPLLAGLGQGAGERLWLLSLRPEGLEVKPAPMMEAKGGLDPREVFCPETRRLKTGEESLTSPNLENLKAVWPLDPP
# Procedure, shortened: as §1
# ETS2 = biological target: T11, ETS2 (Homo sapiens, UniProt P15036 1-469)
# T11 sequence: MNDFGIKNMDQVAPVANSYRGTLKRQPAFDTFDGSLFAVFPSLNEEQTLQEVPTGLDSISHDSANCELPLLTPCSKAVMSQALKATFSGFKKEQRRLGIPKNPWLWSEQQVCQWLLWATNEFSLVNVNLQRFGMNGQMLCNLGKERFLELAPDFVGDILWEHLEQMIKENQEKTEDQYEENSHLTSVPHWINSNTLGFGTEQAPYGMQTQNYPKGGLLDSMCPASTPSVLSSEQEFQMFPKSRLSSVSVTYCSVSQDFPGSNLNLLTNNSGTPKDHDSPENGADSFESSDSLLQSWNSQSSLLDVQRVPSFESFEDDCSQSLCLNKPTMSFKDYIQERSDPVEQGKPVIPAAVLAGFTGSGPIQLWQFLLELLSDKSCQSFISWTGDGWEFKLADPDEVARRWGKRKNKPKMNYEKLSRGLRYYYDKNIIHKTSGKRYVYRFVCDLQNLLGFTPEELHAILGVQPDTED
# Procedure, shortened: as §1
# ETV7 = biological target: T12, ETV7 (Homo sapiens, UniProt Q9Y603 1-341)
# T12 sequence: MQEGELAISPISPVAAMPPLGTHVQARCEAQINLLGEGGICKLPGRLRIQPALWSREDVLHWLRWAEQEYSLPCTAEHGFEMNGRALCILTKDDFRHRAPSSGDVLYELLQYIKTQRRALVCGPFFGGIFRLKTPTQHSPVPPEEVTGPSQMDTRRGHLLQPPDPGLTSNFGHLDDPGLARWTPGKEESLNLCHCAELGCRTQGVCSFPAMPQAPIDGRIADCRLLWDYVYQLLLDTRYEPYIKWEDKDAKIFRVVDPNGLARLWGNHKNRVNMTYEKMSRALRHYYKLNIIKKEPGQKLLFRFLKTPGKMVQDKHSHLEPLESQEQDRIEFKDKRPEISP
# Procedure, shortened: as §1
# ETV3 = biological target: T13, ETV3 (Homo sapiens, UniProt P41162-2 1-143)
# T13 sequence: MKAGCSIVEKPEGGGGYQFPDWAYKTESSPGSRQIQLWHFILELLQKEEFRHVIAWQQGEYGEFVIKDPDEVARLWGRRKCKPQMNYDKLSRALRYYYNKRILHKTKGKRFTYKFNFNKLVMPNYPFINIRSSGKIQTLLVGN
# Procedure, shortened: as §1
# ETV6 = ETV6 (Homo sapiens, UniProt P41212 1-452)
# Chain of ETV6 (P41212 whole entry): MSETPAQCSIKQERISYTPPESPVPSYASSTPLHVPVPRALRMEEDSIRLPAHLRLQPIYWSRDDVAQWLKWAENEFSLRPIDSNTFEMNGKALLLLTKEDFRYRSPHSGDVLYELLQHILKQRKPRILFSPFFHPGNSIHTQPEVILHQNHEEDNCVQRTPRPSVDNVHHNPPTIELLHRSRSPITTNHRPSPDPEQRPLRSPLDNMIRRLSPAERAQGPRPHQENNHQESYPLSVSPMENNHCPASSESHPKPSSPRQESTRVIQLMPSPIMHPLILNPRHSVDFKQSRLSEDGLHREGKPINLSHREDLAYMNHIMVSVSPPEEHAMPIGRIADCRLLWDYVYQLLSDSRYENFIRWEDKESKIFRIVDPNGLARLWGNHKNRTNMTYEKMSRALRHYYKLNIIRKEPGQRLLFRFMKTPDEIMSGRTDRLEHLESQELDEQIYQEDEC
# Procedure, shortened: as §1
sequence,measurement,setting,value
GTTTGC,binding signal,FLI1,"1.06 fold enrichment (6-mer frequency, TF over GST control)"
same,binding signal,ELK1,"1.11 fold enrichment (6-mer frequency, TF over GST control)"
same,binding signal,GABPA,"1.04 fold enrichment (6-mer frequency, TF over GST control)"
same,binding signal,ELF1,"1.02 fold enrichment (6-mer frequency, TF over GST control)"
same,binding signal,EHF,"1.11 fold enrichment (6-mer frequency, TF over GST control)"
same,binding signal,SPIB,"1.07 fold enrichment (6-mer frequency, TF over GST control)"
same,binding signal,ELK3,"1.12 fold enrichment (6-mer frequency, TF over GST control)"
same,binding signal,SPIC,"1.2 fold enrichment (6-mer frequency, TF over GST control)"
same,binding signal,ELF4,"1.15 fold enrichment (6-mer frequency, TF over GST control)"
same,binding signal,ELK4,"1.17 fold enrichment (6-mer frequency, TF over GST control)"
same,binding signal,ELF3,"1.23 fold enrichment (6-mer frequency, TF over GST control)"
same,binding signal,ETV1,"1.14 fold enrichment (6-mer frequency, TF over GST control)"
same,binding signal,ERF,"1.1 fold enrichment (6-mer frequency, TF over GST control)"
same,binding signal,ETV3L,"1.05 fold enrichment (6-mer frequency, TF over GST control)"
same,binding signal,ETS2,"1.08 fold enrichment (6-mer frequency, TF over GST control)"
same,binding signal,ETV7,"1.01 fold enrichment (6-mer frequency, TF over GST control)"
same,binding signal,ETV3,"1.1 fold enrichment (6-mer frequency, TF over GST control)"
same,binding signal,ETV6,"1.02 fold enrichment (6-mer frequency, TF over GST control)"
